INS promoter inh – inhibitors of insulin promoter-driven GFP, primary screen, imaging, TRM-6 cells (human fetal islet line), eGFP reporter, cell count; reporter expression induced with tamoxifen; inhibition, % at 2 µM; AID 1273, 2008; 0.9% of 130,000 active;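 active means inhibition above the mean plus 3 SD, with well images judged a real hit on visual review, cut at about 60% in these data, passing the limit was not always enough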
ROMK mod – ROMK potassium channel modulators, primary screen, cell-based, thallium flux, MLSMR library | Tet-inducible ROMK, thallium flux fluorescence; actives lie on both sides | B-score at 10 µM | 2% of 130,000 active | AID 1918, 2009;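 active means signal ratio slope over the read window, or its plate-corrected B-score, at least 3 SD from the plate mean, either direction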;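 further: B-score of the F/F0 ratio slope over 7 to 12 s after thallium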
Target sequence (P48048 whole entry, looked up): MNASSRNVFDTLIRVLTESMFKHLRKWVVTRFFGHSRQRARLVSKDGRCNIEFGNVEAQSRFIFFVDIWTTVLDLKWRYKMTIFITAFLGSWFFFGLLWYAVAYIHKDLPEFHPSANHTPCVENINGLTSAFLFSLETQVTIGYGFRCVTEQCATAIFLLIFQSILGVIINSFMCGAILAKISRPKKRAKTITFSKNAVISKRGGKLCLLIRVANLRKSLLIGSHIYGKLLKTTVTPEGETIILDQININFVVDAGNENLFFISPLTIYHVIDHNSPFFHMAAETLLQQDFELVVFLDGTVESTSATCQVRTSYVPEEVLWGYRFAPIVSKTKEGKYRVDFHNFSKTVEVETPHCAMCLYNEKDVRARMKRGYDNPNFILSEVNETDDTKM
Cl transport mod – KCC2 cotransporter modulators, thallium flux, primary screen, cell-based, HEK293 KCC2, FluoZin-2 fluorescence, MLSMR; B-score of Tl+ flux slope (higher = more flux/activation; lower = inhibition) at 10 µM; 2.2% of 190,000 active; KCC2 cells, thallium flux FluoZin-2 fluorescence; Solute carrier family 12 member 5 (Homo sapiens), Q9H2X9; AID 1456, 2008;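 active means thallium flux slope and its plate-corrected score both differing from the plate sample mean at a set confidence after two filtering rounds, in either direction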;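 further: slope of fluorescence scaled to starting intensity during 10 to 20 s after thallium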
WT yeast gro inh – growth inhibition of WT strain, primary screen, mitochondrial fusion inhibitor project, WT and mutant strains, chemical genetic. mitochondrial fusion phenotypic screen. inhibition, % at 10 µM. 2.1% of 190,000 active. AID 1362, 2008; in the data active means inhibition above about 58%; tested in S. cerevisiae
Lmaj promast – Leishmania major promastigote growth inhibition, primary screen. Leishmania major promastigotes, resazurin fluorescence viability. inhibition, % at 10 µM. 9% of 200,000 active. AID 1063, 2008; in the data active means inhibition above about 50%;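 further: promastigotes grown with compound for 44 hours at 28 °C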
Ins promoter up – insulin promoter activators in MIN6 cells, imaging, high-content screening, mouse beta cells | MIN6 insulin promoter-GFP reporter; stronger effect = higher value | z-score at 5 µM | 0.3% of 190,000 active;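 active means z-score above 3 at 5 µM with at least 500 cells counted in the well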
* marks the source's active call; other numbers are inactive results. The list is not random: actives were taken first. Their share in the collection is about 12%.

Screening COC(=O)c1ccc(C(NC(=O)OCc2ccccc2)/C(F)=C/[C@@H](C)C(=O)NCc2ccc(-c3ccccc3)cc2)cc1 (some centres undefined) returned INS promoter inh 29, ROMK mod 1.1, Cl transport mod 0.98, WT yeast gro inh -4, Lmaj promast -5 and Ins promoter up 0.21.
Screening CS(=O)(=O)N1CCC(C(=O)O)CC1 returned INS promoter inh 19, ROMK mod -2.2e-05, Cl transport mod 0.45, WT yeast gro inh -8 and Lmaj promast -5.
For COCCCNC(=O)/C(C#N)=C/c1ccc(OCC(=O)O)c(OC)c1 the results were Cl transport mod 1.7, WT yeast gro inh 11 and Lmaj promast -5.
Screening CCOC(=O)/C(=N\Nc1ccc(Br)cc1)N1CCN(c2ccccc2OC)CC1 returned INS promoter inh 33, ROMK mod -0.79, Cl transport mod 1.1, WT yeast gro inh 45, Lmaj promast 9 and Ins promoter up -0.78.
For COc1ccc(NC(=O)NC23CC4(C)CC(C)(CC(C)(C4)C2)C3)cc1 the results were INS promoter inh -33, ROMK mod 0.24, Cl transport mod 0.49, WT yeast gro inh 26, Lmaj promast 95* and Ins promoter up -0.19.
For Cc1nc2cc(NC(=O)Nc3cccc4ccccc34)ccc2n1C the results were ROMK mod 0.0013, Cl transport mod 0.91, WT yeast gro inh -8, Lmaj promast -6 and Ins promoter up 0.16.
`CCN1CCn2c3c(c4cc(Cl)ccc42)CCCC31` (centres undefined) gave WT yeast gro inh 4, Lmaj promast 54* and Ins promoter up -0.02.
Screening CCC(C)(NC(=O)c1ccc(=O)[nH]c1)C(=O)NC1CCCC1 (centres undefined) returned Cl transport mod 0.7, WT yeast gro inh 15, Lmaj promast 0 and Ins promoter up -0.6.
Screening Cc1ccc(NC(=O)CN(C)C(=O)Cn2ccsc2=N)cc1 returned ROMK mod -1, Cl transport mod 0.45, WT yeast gro inh -27, Lmaj promast -4 and Ins promoter up 0.01.
For CCc1cc(OCCN2C(=O)NC(C)(C)C2=O)ccc1Cl the results were INS promoter inh 0, WT yeast gro inh 13, Lmaj promast 6 and Ins promoter up 0.22.
For O=C(CNC(=O)c1cccc(F)c1)N/N=C/c1cccc([N+](=O)[O-])c1 the results were INS promoter inh 12, ROMK mod -0.11, Cl transport mod -0.79, WT yeast gro inh -4, Lmaj promast 81* and Ins promoter up 0.28.
Screening O=S(=O)(O)c1nc2ccccc2n1Cc1cccc2ccccc12 returned ROMK mod 0.56, Cl transport mod -3.1 and Ins promoter up 0.88.
N#C/C(=C(/O)CO/N=C/c1ccccc1Cl)c1nc2ccccc2[nH]1 was read as ROMK mod -0.074, Cl transport mod 0.76 and Ins promoter up -1.6.
Screening COCCN(C(=S)Nc1cccc(C)c1)C(C)c1cccnc1 (centres undefined) returned ROMK mod 0.72, WT yeast gro inh 8, Lmaj promast 64* and Ins promoter up 0.21.
For COc1ccc(NC(=O)c2cccc(S(=O)(=O)N3CCc4ccccc43)c2)cn1 the results were INS promoter inh 6, ROMK mod -1.4, Cl transport mod -1.2, WT yeast gro inh 28, Lmaj promast 94* and Ins promoter up 1.5.
`Cc1ccccc1NC1=NC(=S)N(c2ccccc2)C12CCOC(C)(C)C2` (centres undefined) gave INS promoter inh 44, Cl transport mod 26*, WT yeast gro inh -20, Lmaj promast 9 and Ins promoter up 1.8.
Screening CC(=O)CSc1nc2ccc(Nc3nc(N4CCOCC4)nc(N4CCOCC4)n3)cc2s1 returned INS promoter inh 36, ROMK mod -0.23, Cl transport mod -1.8, WT yeast gro inh 9, Lmaj promast 64* and Ins promoter up -2.6.
`COc1ccc(-c2nc(-c3ccc(O)cc3O)cs2)cc1OC` gave INS promoter inh 7, ROMK mod 1, Cl transport mod 0.0058, WT yeast gro inh 46, Lmaj promast 27 and Ins promoter up -3.7.
